# PubChem BioAssay AID463173 (ICCB-Longwood Screening Facility, Harvard Medical School, 2010)
# In all, about 52,000 compounds went through this assay and about 4,300 (8.3%) were called active. This excerpt belongs to a sample that is enriched for actives. A number with no mark means an inactive call. No stated cut-off is given here; in the data, active means survival mostly below about 52% (no sharp cut-off); inactive means mostly above about 56%.
# System: DeltatarO mutant
# Assay: growth inhibition of S. aureus wild type versus tarO mutant, primary screen, teichoic acid synthesis inhibitors, RN4220, OD600 (AID 463173)
# Conditions: OD600, 18 h, active compounds read low, screened at 18.75 µg/mL (by protocol)
row,SMILES,survival
1,O=S(=O)(c1ccc(Cl)cc1)c1nnn2c1nc(NC1CCCCC1)c1sccc12,41%
2,O=C(OCCN1CCOCC1)c1ccccc1,88%
3,CCOC(=O)c1ccc2c(c1)N(CC(=O)Nc1ccc(C)cc1C)C(=O)c1ccccc1S2,112%
4,COc1ccc(Cn2c(CCC(=O)Nc3ccc(Br)c(C)c3)nc3cccnc32)cc1,71%
5,Cc1oc(-c2ccccc2F)nc1CS(=O)CC(=O)NC(C)C (stereo not drawn),89%
6,Cc1cc(Br)cc2c1N(Cc1ccccc1OC(C)C)C(=O)C2=O,22% (active)
7,O=C(CCn1cnc2onc(-c3ccc(F)cc3)c2c1=O)N1CCN(c2ccc(F)cc2)CC1,77%
8,Cc1ccc(S(=O)(=O)C2(C(=O)Nc3ccc(C)c(Cl)c3)CC2)cc1,21%
9,CCc1ccc(NCc2cc3ccc(OC)cc3n(CC(=O)Nc3ccc(F)cc3F)c2=O)cc1,79%
10,Cc1nn(C)c2c1c(C(F)(F)F)cc(=O)n2CC(=O)NCCC(C)C,95%
11,COc1ccc(NC(=O)CSc2nnc(NC(=O)Nc3ccccc3)s2)c(OC)c1,47% (active)
12,CCOC(=O)c1ccc(CSc2nnc3cc(C)c4ccccc4n23)cc1,95%
13,CCOc1cc(CNc2ccc(O)cc2)ccc1OCc1ccc(Cl)cc1,53%
14,COc1cccc(C(c2sc3nc(-c4ccco4)nn3c2O)N2CCN(C)CC2)c1 (stereo not drawn),88%
15,CCCCOc1ccc(-c2nnn(C(C)(C)C(=O)O)n2)cc1,99%
16,Cc1ccc(-n2c(SCCC(C)C)nc3sc4c(c3c2=O)CC(C)(C)OC4)cc1,49%
17,O=C(Cc1ccccc1)Nc1sc2c(c1C(=O)Nc1ccccc1Cl)CCCCC2,47%
18,Cc1ccc2nc(Cl)c3cc(C(=O)NC4CCCCC4)sc3c2c1,52%
19,O=c1oc2cc(O)ccc2cc1-c1nnc(Nc2ccccc2F)s1,59%
20,O=C(Cc1ccccc1)Nc1sc2c(c1C(=O)Nc1ccc(Br)cc1)CCCC2,57% (active)
21,COc1cc(NC(=O)C2CCN(c3cnccn3)CC2)cc(OC)c1,79%
22,COc1cc(C2Nc3ccccc3-c3cc(C)nn32)ccc1O (stereo not drawn),121%

row,SMILES,survival
1,CCN(CC)c1ccc(NC(=O)c2cc(C)nc3c2c(C)nn3-c2cccc(F)c2)c(C)c1,100%
2,CCOC(=O)c1c(NC(=O)/C=C/c2ccc(Cl)cc2)sc2c1CCC(C)C2 (stereo not drawn),44% (active)
3,CCCCNC(=O)CSc1nc2cc3c(cc2c(=O)n1CCCCCC(=O)NCc1ccc(OC)cc1)OCO3,79%
4,Cc1cccc(C(c2sc3nc(-c4ccco4)nn3c2O)N2CCN(Cc3ccccc3)CC2)c1 (stereo not drawn),94%
5,Cc1cccc(OCCSc2nnc(-c3cccs3)o2)c1,58%
6,COc1cc(NC(=O)c2cc3cc4ccc(OC)c(Cl)c4nc3s2)cc(OC)c1,98%
7,CCOc1ccccc1N(CC)C(=O)c1cc2c(=O)[nH]c3ccc(C)cc3c2s1,74%
8,COc1ccccc1NC(=O)CSc1oc(-c2ccccc2)nc1S(=O)(=O)c1ccc(C)cc1,158%
9,Cc1ccc2c(c1)C(=O)OC(C(=O)Nc1ccc(C(=O)O)cc1)C2 (stereo not drawn),65%
10,CC(=O)N1CCc2cc(S(=O)(=O)NC(CC(C)C)C(=O)Nc3ccc(C(C)C)cc3)ccc21 (stereo not drawn),61%
11,Cc1ccc(NC(=O)CCC(=O)N2Cc3ccccc3Oc3ncccc32)cc1,49%
12,Cc1cccc(NS(=O)(=O)c2ccc3c(c2)CC(C)N3C(=O)C2CCC2)c1C (stereo not drawn),78%
13,COc1ccccc1N1CCN(C(=O)c2c(C)oc3ncn(CC(C)C)c(=O)c23)CC1,76%
14,O=C(Nc1cccc(C(=O)OCc2cc(=O)n3nc(C4CC4)sc3n2)c1)c1ccc(F)cc1,70%
15,CC(=O)c1c(C)n(-c2ccc(C)cc2)c2ccc(OC(=O)COc3ccccc3)cc12,62%
16,Cc1ccc(S(=O)(=O)NCC(c2ccc(N(C)C)cc2)N2CCc3ccccc32)cc1 (stereo not drawn),0% (active)
17,Cc1noc(-c2ccc(-c3noc(-c4ccccc4)n3)cc2)n1,-4% (active)
18,COc1cc(Nc2ncc3c(n2)CCN(Cc2cc(F)cc(F)c2)C3)cc(OC)c1,67%
19,O=C(O)CCc1ccc(-c2ccccc2)n1CC(=O)Nc1ccccc1C(F)(F)F,60%
20,CCOc1ccc(-c2cc(NC(=O)Nc3ccc(Cl)cc3)c(C(=O)OC)s2)cc1,101%
21,CCOCCCNC(=O)C(c1ccc(OC)cc1)N(Cc1cccs1)C(=O)c1ccc(NC(C)=O)cc1 (stereo not drawn),53%
22,Cc1ccc(CSc2ccc(-c3cccs3)nn2)cc1,89%

row,SMILES,survival
1,COc1ccc(NC(=O)CC2Nc3ccccc3NC2=O)cc1 (stereo not drawn),61% (active)
2,O=c1c(=O)n(-c2ccccc2)ccn1Cc1c(F)cccc1Cl,44% (active)
3,Cc1ccc(-c2nnn(CC(=O)N(CC(=O)NCCC(C)C)c3ccc(F)cc3)n2)cc1,41% (active)
4,O=C(C1CCN(c2ncnc3c2nc2n3CCCCC2)CC1)N1CCN(c2cccc(Cl)c2)CC1,64%
5,O=C(Nc1cc(C(F)(F)F)ccc1Cl)c1ccc2c(c1)CCN2S(=O)(=O)c1ccccc1,48%
6,CCOC(=O)c1ccc2c(c1)[C@@H]1C=CC[C@@H]1[C@H](c1cccc(OC)c1OC)N2,-10% (active)
7,COc1ccc(NC(=O)CSCc2cc(=O)c3cc(C)ccc3[nH]2)cc1,68%
8,O=C(NCC(c1cccnc1)N1CCc2ccccc2C1)C(=O)Nc1ccccc1 (stereo not drawn),81%
9,COc1cc(OC)cc(C(=O)Nc2cccc(-c3cn4ccsc4n3)c2)c1,6% (active)
10,CCC(C)NC(=O)Cn1ccc2cc(S(=O)(=O)N3CCCCCC3)ccc21 (stereo not drawn),118%
11,N#C/C(=C/c1ccc(N2CCCCC2)o1)C(=O)NCCc1c[nH]c2ccccc12,76%
12,CCc1ccc(CNC(=O)c2ccc(-n3c(C)cc4c3CCC(C)C4)cc2)cc1 (stereo not drawn),123%
13,CCOc1ccc(CCNC(=O)CCCc2nnc3n(CCCOC)c(=O)c4sccc4n23)cc1,91%
14,Cc1ccc(C)c(NC(=O)Cn2c(=O)n(Cc3ccccc3)c(=O)c3oc4ccccc4c32)c1,62%
15,Cc1ccc(C)c(CN2C(=O)C(=O)c3ccccc32)c1,92%
16,Cc1nc2ccc(NC(=O)C3CC3)cc2c(=O)n1Cc1ccc(F)cc1,74%
17,CCOC(=O)Cn1c(=O)c2c(nc(N3CCOCC3)n2Cc2ccccc2)n(C)c1=O,43% (active)
18,CN1C(=O)c2ccccc2Sc2ccc(NC(=O)NCc3ccc(Cl)cc3)cc21,96%
19,CC1CN(C(=O)CCC(=O)NCc2cccc(Cl)c2)c2ccccc2S1 (stereo not drawn),100%
20,Cc1cccc(OCCCSc2nc(-c3ccc(C(C)(C)C)cc3)nc3cc(=O)[nH]n23)c1C,102%
21,O=C(CSc1nc2ccccc2nc1Cc1ccc(Cl)cc1)N1CCc2ccccc21,93%
22,Cc1nc(N2C(=O)c3oc4ccccc4c(=O)c3C2c2cccc(OCCC(C)C)c2)sc1C (stereo not drawn),59%

row,SMILES,survival
1,CCOC(=O)c1sc(NC(=O)CSc2nnc(Cn3nnc4ccccc43)n2C)nc1C,94%
2,Cc1cc(C(=O)Nc2cccc(C(F)(F)F)c2)c2c(C)nn(-c3cccc(F)c3)c2n1,17% (active)
3,CCCc1cc(=O)[nH]c2nnc(SCCC(C)C)n12,90%
4,O=C(c1ccc(CS(=O)(=O)c2c(Cl)cccc2Cl)o1)N1CCN(c2ccccc2)CC1,107%
5,CCN(CC)c1ccc(CNCCCSc2nnnn2C)cc1,88%
6,COc1ccc(-c2noc(CC(=O)Nc3ccc(Br)cc3C)n2)cc1,59%
7,N#Cc1ccc(-c2cccs2)nc1SCc1ccc(Cl)cc1Cl,74%
8,O=S(=O)(c1ccc(Cl)cc1)c1nc(-c2ccco2)oc1SCc1ccccc1F,62%
9,Cc1ccccc1C(=O)Nc1nnc(S(=O)(=O)N(C)Cc2ccccc2)s1,75%
10,CCOc1ccc(NS(=O)(=O)c2ccc3[nH]cc(C(=O)NCCOC)c(=O)c3c2)cc1,72%
11,Cc1ccc(NC(=O)C(=O)NCC(c2cccnc2)N2CCN(c3ccccc3F)CC2)cc1Cl (stereo not drawn),73%
12,Cc1ccc(C(=O)c2sc(Nc3ccccc3F)c(S(=O)(=O)c3ccccc3)c2N)c(C)c1,74%
13,Cc1c(Cl)ccc2sc(N3CCN(C(=O)CCS(=O)(=O)c4ccc(F)cc4)CC3)nc12,0% (active)
14,CCOC(=O)c1ccc(N2C(=O)c3[nH]nc(-c4ccccc4)c3C2c2ccc(CC)cc2)cc1 (stereo not drawn),100%
15,O=C(Nc1cc2c(s1)CCCC2)c1ccccc1,46% (active)
16,Cc1ccc(NC(=O)c2cc3c(Cl)nc4ccc(C)cc4c3s2)c(Cl)c1,68%
17,O=C(Nc1nnc(S(=O)(=O)N2CCCc3ccccc32)s1)c1ccc(Cl)cc1,15% (active)
18,CCc1ccc(NC(=O)[C@H](Cc2ccccc2)N2Cc3ccccc3C2=O)cc1,88%
19,Brc1ccc2nc(SCCOc3ccccc3)[nH]c2c1,-1% (active)
20,O=c1c2sc3ccccc3c2n(Cc2cccc(F)c2)c(=O)n1Cc1ccccc1,78%
21,COc1ccccc1CNC(=O)C(C)n1c(=O)cc(C(F)(F)F)c2c(C)nn(C)c21 (stereo not drawn),94%
22,Cc1cc(C)cc(NC(=O)CCCn2nc(C)c3c(C)n(-c4ccccc4)nc3c2=O)c1,80%
